Consider one molecule from ChEMBL document CHEMBL1201862, “PubChem BioAssay data set” (2004).

The campaign covered roughly 270,000 compounds. About 5,800 (2.1%) were called active. Inconclusive results (about 16%) are left out. The rule behind the calls is not given here. Shown is part of a subset that was picked to be rich in actives.

Chain of Microtubule-associated protein tau (Homo sapiens) (P10636 whole entry): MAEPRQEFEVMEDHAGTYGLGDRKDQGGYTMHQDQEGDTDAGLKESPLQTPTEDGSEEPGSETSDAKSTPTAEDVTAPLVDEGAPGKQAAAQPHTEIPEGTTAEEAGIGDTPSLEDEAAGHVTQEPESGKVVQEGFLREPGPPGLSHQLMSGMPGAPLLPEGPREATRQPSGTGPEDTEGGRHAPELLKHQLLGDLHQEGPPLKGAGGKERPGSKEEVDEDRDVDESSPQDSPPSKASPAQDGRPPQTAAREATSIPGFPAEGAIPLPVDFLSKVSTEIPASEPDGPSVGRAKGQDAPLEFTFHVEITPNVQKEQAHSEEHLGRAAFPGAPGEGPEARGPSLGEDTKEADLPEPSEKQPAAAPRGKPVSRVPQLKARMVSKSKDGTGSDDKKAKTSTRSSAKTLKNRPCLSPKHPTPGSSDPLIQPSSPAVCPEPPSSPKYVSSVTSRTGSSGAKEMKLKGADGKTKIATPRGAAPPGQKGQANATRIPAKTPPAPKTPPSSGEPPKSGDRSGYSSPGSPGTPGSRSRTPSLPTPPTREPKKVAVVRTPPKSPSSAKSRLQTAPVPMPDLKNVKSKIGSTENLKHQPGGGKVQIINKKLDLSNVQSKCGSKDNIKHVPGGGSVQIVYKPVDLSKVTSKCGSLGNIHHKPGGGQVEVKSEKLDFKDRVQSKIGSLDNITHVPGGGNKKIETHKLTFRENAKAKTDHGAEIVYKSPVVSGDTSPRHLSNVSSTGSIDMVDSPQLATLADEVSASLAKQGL

This assay concerns the target Microtubule-associated protein tau (Homo sapiens) (UniProt P10636). Nature of the assay: qHTS for Inhibitors of Tau Fibril Formation, Thioflavin T Binding. [Related pubchem assays: 596 ].
As to `O=C(O)c1cc(/N=N/c2ccc(S(=O)(=O)Nc3ccccn3)cc2)ccc1O`, the Potency is 12.6 µM (active).
